PubChem BioAssay
Active and inactive are the calls of the source.

Experiments:
Albumin (Bos taurus) = Albumin (Bos taurus) (UniProt P02769); assay: bovine serum albumin binders on microarray, profiling panel, artefact control for SMM control protein annotation, biochemical, small-molecule microarray, Alexa647 label, 635/667 nm fluorescence (AID 1118); settings: BSA-A647 binding, fluorescence 635 nm, higher = more signal;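 also: score merges 667 nm emission intensity and signal-to-noise per printed compound spot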
[1] = small-molecule microarray binders of probe aXIP, primary screen, biochemical, NeuroSMM set, 635/667 nm fluorescence (AID 1119); settings: higher = more signal, called active from +8 up or from −8 down;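 also: probe is the protein aXip251-270 applied at 1 µg/mL to compound-printed slides; binding of probe to printed compounds measured as 667 nm fluorescence plus signal to noise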
[2] = small-molecule binders of probe aNOTCH3, primary screen, biochemical, small-molecule microarray, 635/667 nm fluorescence (AID 1120); settings: higher = more signal;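 also: probe is a biotin-tagged antibody raised against NOTCH3 rather than NOTCH3 protein; score merges spot fluorescence near 667 nm with spot signal to noise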
[3] = small-molecule binders of probe aNOTCH2, primary screen, biochemical, small-molecule microarray, 635/667 nm fluorescence (AID 1121); settings: higher = more signal;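 also: score merges feature fluorescence read at 667 nm with its signal to noise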
[4] = target: Carbonic anhydrase 2 (Homo sapiens) (UniProt P00918); assay: CAII small-molecule binders, profiling panel, biochemical, small-molecule microarray, Alexa647-labelled CAII (AID 1122); settings: CAII-A647 binding fluorescence, higher = more signal
[5] = COS7 lysate on small-molecule microarray, probe aHis, 635 nm (AID 1123); settings: COS7 cell lysate, fluorescence, higher = more signal;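 also: z-score combines 667nm fluorescence intensity with signal-to-noise per printed compound spot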
[6] = compound binding in COS7 lysate, probe aLAP1, primary screen, cell lysate, small-molecule microarray (AID 1124); settings: probe aLAP1, fluorescence, higher = more signal;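 also: lysate comes from COS7 cells expressing LAP1 and is applied at 0.3 µg/mL; score merges spot fluorescence near 667 nm with signal-to-noise over triplicate slides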
Sam68 (KHDRBS1) = assay: Sam68 small-molecule binders, primary screen, biochemical, small-molecule microarray, 635 nm fluorescence (AID 1125); settings: small-molecule microarray binding, higher = more signal;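 also: score merges 667 nm channel intensity with signal to noise over triplicate slides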
[7] = system: Chordin-like protein 2 (CHRDL2); assay: CHRDL2 small-molecule binders, primary screen, biochemical, small-molecule microarray, 635 nm fluorescence (AID 1126); settings: small-molecule microarray binding, fluorescence 635 nm; higher = more signal;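 also: printed compound slides probed with Chrdl2 protein at 4 µg/mL for 1 h at 4 C; score merges 667 nm emission intensity with signal to noise over three replicate slides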
[8] = target: Concanavalin-A (Canavalia ensiformis) (UniProt P02866); assay: ConA small-molecule binders, primary screen, artefact control for SMM control protein annotation, biochemical, small-molecule microarray, Alexa647 label, 635 nm (AID 1127); settings: ConA-A647 binding fluorescence, higher = more signal;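 also: z combines 667 nm emission intensity with signal-to-noise across three replicate slides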
Concanavalin-A (Canavalia ensiformis), sequence (P02866 whole entry, looked up): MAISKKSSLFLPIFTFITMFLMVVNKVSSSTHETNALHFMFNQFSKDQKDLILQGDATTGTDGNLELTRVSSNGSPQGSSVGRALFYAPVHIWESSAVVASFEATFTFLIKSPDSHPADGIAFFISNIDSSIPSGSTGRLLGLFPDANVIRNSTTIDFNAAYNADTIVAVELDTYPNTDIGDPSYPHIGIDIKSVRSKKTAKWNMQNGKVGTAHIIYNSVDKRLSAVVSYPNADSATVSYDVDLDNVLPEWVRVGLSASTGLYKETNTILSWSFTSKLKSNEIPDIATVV

Albumin (Bos taurus), sequence (P02769 whole entry, looked up): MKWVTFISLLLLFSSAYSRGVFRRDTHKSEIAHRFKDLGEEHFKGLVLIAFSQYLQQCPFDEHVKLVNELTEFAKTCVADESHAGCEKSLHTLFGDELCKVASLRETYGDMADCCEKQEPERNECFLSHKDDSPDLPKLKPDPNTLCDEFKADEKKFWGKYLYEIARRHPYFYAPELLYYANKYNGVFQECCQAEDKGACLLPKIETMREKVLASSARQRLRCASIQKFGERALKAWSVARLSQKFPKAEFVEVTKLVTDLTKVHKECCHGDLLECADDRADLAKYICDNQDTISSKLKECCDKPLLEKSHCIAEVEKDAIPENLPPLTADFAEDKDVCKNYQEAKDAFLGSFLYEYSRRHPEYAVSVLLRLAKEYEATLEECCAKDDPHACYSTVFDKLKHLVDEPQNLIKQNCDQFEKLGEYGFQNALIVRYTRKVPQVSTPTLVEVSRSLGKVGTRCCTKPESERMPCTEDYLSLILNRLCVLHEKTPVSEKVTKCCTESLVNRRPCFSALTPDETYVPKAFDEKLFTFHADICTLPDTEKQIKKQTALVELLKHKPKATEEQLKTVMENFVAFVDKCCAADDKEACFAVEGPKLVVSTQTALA

SMILES | composite z-score (Albumin (Bos taurus)) | composite Z-score [1] | composite z-score [2] | composite z-score [3] | composite z-score [4] | composite z-score [5] | composite z-score [6] | composite z-score (Sam68 (KHDRBS1)) | composite z-score [7] | composite z-score [8]
O=C1O[C@@H](c2ccccc2)[C@@H](c2ccccc2)N2[C@@H](c3ccc(OCCO)cc3)[C@]3(C(=O)Nc4ccc(C#CC5=CCCCC5)cc43)[C@@H](C(=O)O)[C@H]12 | 0.953 | 0.556 (inactive) | 0.206 | 0.0588 | 0.499 | 0.866 | 0.711 | 1.3 | 0.0501 | 1.16
COCCOC(=O)N1C(=O)[C@@]2(c3cc(C#CCC(C(=O)OC)C(=O)OC)ccc31)[C@H](C(=O)N1CCCCCCC1)[C@H]1C(=O)O[C@H](c3ccccc3)[C@H](c3ccccc3)N1[C@@H]2c1ccc(OCCO)cc1 | 0.786 | 4.41 (inactive) | 1.61 | 0.738 | 0.643 | 3.78 | 1.06 | 1.3 | 1.53 | 1.15
O=C/C=C/c1ccc2c(c1)OCO2 | -0.776 | 0.16 (inactive) | -0.0883 | -0.109 | -0.0937 | -0.408 | 1.57 | 0.256 | 1.11 | 0.176
COCCOC(=O)N1C(=O)[C@@]2(c3cc(C#CCC(C(=O)OC)C(=O)OC)ccc31)[C@H](C(=O)N1CCN(c3ncccn3)CC1)[C@H]1C(=O)O[C@H](c3ccccc3)[C@H](c3ccccc3)N1[C@@H]2c1ccc(OCCO)cc1 | 0.727 | 1.44 (inactive) | 0.0097 | -0.14 | 0.323 | 1.35 | 0.522 | 1.3 | 0.17 | 1.09
COc1ccc([Si](C)(C)[C@H]2[C@H](CCn3cc(CCO)nn3)O[C@@]3(C(=O)N(Cc4ccc(N5CCOC5=O)cc4)c4ccccc43)[C@@H]2C)cc1 | 0.535 | 0.533 (inactive) | -0.0126 | -0.112 | 0.458 | 1.94 | 0.622 | 1.23 | 0.21 | 0.702
O=C1O[C@@H](c2ccccc2)[C@@H](c2ccccc2)N2[C@@H](c3ccc(O)cc3)[C@]3(C(=O)Nc4ccc(C#CC5=CCCCC5)cc43)[C@@H](C(=O)O)[C@H]12 | 0.885 | 0.341 (inactive) | 0.139 | 0.0685 | 0.715 | 1.86 | 0.788 | 1.32 | -0.194 | 0.9
COc1ccc([Si](C)(C)[C@@H]2[C@@H](CCn3cc([C@H](O)c4ccccc4)nn3)O[C@]3(C(=O)N(Cc4cccc(N5CCOC5=O)c4)c4ccccc43)[C@H]2C)cc1 | -0.424 | 0.25 (inactive) | -0.259 | -0.175 | -0.208 | -0.359 | -0.0364 | -0.217 | -1.14 | -0.348
COC(=O)[C@@]1(Cc2ccccc2)[C@H]2c3cc(C(=O)N(C)C)n(Cc4c(-c5ccccc5)noc4C)c3C[C@H]2CN1C(=O)c1ccccc1 | 1.01 | -0.899 (inactive) | 0.187 | 0.379 | 0.437 | 2.63 | -0.157 | 0.486 | 0.28 | 0.564
O=C1O[C@H](c2ccccc2)[C@H](c2ccccc2)N2[C@H]1[C@@H](C(=O)N1CCN(c3ncccn3)CC1)[C@]1(C(=O)Nc3ccccc31)[C@H]2c1ccc(OCCO)cc1 | 0.204 | -0.317 (inactive) | 0.183 | -0.0986 | 0.301 | 1.75 | 0.151 | 1.3 | 0.602 | 0.536
C[C@]1(C(=O)NCc2ccccc2)c2ccccc2C(=O)N(Cc2ccc(OC(F)(F)F)cc2)[C@H]1c1ccc(CO)cc1 | -0.125 | 0.843 (inactive) | -0.211 | -0.103 | 0.681 | 1.78 | 0.107 | 0.426 | -0.256 | 0.592
NC(=O)NCC#Cc1ccc2c(c1)[C@]1(C(=O)N2)[C@H](C(=O)N2CCCCCCC2)[C@H]2C(=O)O[C@H](c3ccccc3)[C@H](c3ccccc3)N2[C@@H]1c1ccc(OCCO)cc1 | -0.946 | -0.397 (inactive) | 1.29 | 0.683 | 0.336 | 1.6 | 0.864 | 1.32 | 1.09 | 0.987
CC(C)CNC(=O)[C@@]1(c2ccc([N+](=O)[O-])cc2)CC(=O)N(CC23CC4CC(CC(C4)C2)C3)[C@@H]1c1ccc(CO)cc1 | 0.152 | 0.0585 (inactive) | 0.157 | 0.014 | 0.523 | 1.42 | 1.15 | 1.04 | 0.201 | 0.73
COc1ccc(CCNC(=O)[C@@]2(c3ccc([N+](=O)[O-])cc3)CC(=O)N(CC34CC5CC(CC(C5)C3)C4)[C@@H]2c2ccc(CO)cc2)cc1 | -0.191 | 0.22 (inactive) | 0.0494 | -0.0617 | 0.18 | 1.11 | -0.291 | 1.09 | 0.647 | 1.12
CCCNC(=O)[C@@]1(c2ccc([N+](=O)[O-])cc2)CC(=O)N(CC23CC4CC(CC(C4)C2)C3)[C@@H]1c1ccc(CO)cc1 | -0.161 | -0.639 (inactive) | -0.255 | -0.168 | 0.716 | 1.08 | 1.88 | 0.591 | -0.0438 | 0.531
C=CC[C@]1(C(=O)N2CCOCC2)N=C(c2ccc(OCCCO)cc2)O[C@H]1c1ccccc1 | 0.758 | -0.128 (inactive) | 0.0225 | -0.0906 | 0.785 | 3.15 | 0.446 | 0.618 | -0.0547 | 1.09
CC(=O)NCCCC[C@@H]1NC(=O)[C@@H]2C[C@H](C(=O)NCCCCN(C)C)[C@H](c3ccc(O)cc3)N2C1=O | -0.503 | 0.48 (inactive) | -0.292 | -0.14 | -0.0303 | -0.089 | 0.765 | -0.781 | 0.46 | -0.612
C=CCNC(=O)[C@H]1[C@@H]2C(=O)O[C@@H](c3ccccc3)[C@@H](c3ccccc3)N2[C@@H](c2ccc(O)cc2)[C@]12C(=O)N(C(=O)OCCOC)c1ccc(C#CCCO)cc12 | 0.534 | -0.228 (inactive) | -0.155 | -0.0942 | 0.701 | 2.1 | 0.881 | 1.08 | -0.445 | 0.903
CCCCC(O)C1C=CC2C(=O)N(C3CCCCC3)C(=O)C2N1Nc1ccc(OC)cc1 (stereo not given) | 0.739 | 0.258 (inactive) | 0.11 | -0.0894 | 0.511 | 1.53 | 0.56 | 1.19 | -0.135 | 0.8
CC(c1ccccc1)C(O)C1C=CC2C(=O)NC(=O)C2N1Nc1ccccn1 (stereo not given) | 0.183 | 0.239 (inactive) | 0.0876 | 0.0012 | 0.531 | 0.954 | 0.398 | 1.1 | 0.407 | 0.901
COC(=O)C(CC#Cc1ccc2c(c1)[C@]1(C(=O)N2)[C@H](C(=O)NC[C@H](O)c2ccccc2)[C@H]2C(=O)O[C@H](c3ccccc3)[C@H](c3ccccc3)N2[C@@H]1c1ccc(OCCO)cc1)C(=O)OC | 0.516 | 2.12 (inactive) | 1.4 | 0.146 | 0.556 | 2.94 | 0.811 | 1.27 | 0.75 | 1.02
C=CCC(OC(C)=O)[C@@H]1[C@@H](N(Cc2ccc(-c3ccccc3)cc2)C(=O)Cc2ccc(F)cc2)c2cc(OCCCO)ccc2N1C(=O)c1ccc2ccccc2n1 (stereo not given in full) | 0.59 | -1.01 (inactive) | 0.0653 | -0.0796 | -0.161 | 0.164 | 0.0508 | -0.0112 | 0.255 | -0.526
CCOc1cc(C(O)C2C=CC3C(=O)N(c4ccccc4)C(=O)C3N2Nc2ccc([N+](=O)[O-])cc2)ccc1O (stereo not given) | 0.839 | -0.014 (inactive) | 0.0488 | -0.0666 | 0.865 | 1.78 | 0.502 | 0.874 | -0.136 | 0.548
COC(=O)[C@@]1(Cc2ccccc2N=[N+]=[N-])COC(c2ccc(OCCCO)cc2)=N1 | -0.261 | 1.07 (inactive) | -0.0546 | -0.112 | 0.573 | 1.99 | 0.753 | 0.994 | -0.473 | 1.08
C=CC[C@@]1(C(=O)O)N=C(c2ccc(OCCCO)cc2)O[C@@H]1c1ccccc1N=[N+]=[N-] | 0.851 | 0.544 (inactive) | 0.169 | 0.0828 | 0.513 | 2.03 | 0.906 | 1.09 | 0.52 | 0.247
COCCOC(=O)N1C(=O)[C@@]2(c3cc(C#CCCO)ccc31)[C@H](C(=O)NC[C@H](O)c1ccccc1)[C@H]1C(=O)O[C@H](c3ccccc3)[C@H](c3ccccc3)N1[C@@H]2c1ccc(O)cc1 | 0.508 | -0.302 (inactive) | -0.0362 | -0.115 | 0.568 | 0.813 | 0.16 | 0.053 | -0.496 | 1.09
C#CCN(C(/C=C/c1ccccc1)CO)C(C(=O)O)c1ccccc1 (stereo not given) | -0.56 | 0.535 (inactive) | -0.389 | -0.181 | -0.199 | -0.21 | -0.0599 | -1.12 | 0.0041 | 0.0529
COC(=O)[C@@]1(Cc2ccc(F)cc2)[C@H]2c3cc(C(=O)N4CCCC4)n(Cc4cccc5ccccc45)c3C[C@H]2CN1C(=O)c1ccccc1 | 1.08 | -0.421 (inactive) | 0.535 | 0.173 | 0.533 | 3.22 | 0.513 | 1.07 | -0.411 | 0.405
CC(=O)C1=CCC(c2ccccc2)N(S(=O)(=O)c2ccc(C)cc2)C1 (stereo not given) | 0.632 | -0.685 (inactive) | 0.101 | -0.0439 | 0.66 | 2.5 | 0.763 | 0.579 | 0.725 | 0.789
